Screening data: PubChem BioAssay, National Center for Advancing Translational Sciences (NCATS)
The sample as a whole holds a higher share of hits than the screen did.
HT1080NT lethal – kills 2HG-producing HT-1080-NT fibrosarcoma cells; HT-1080-NT fibrosarcoma viability, CellTiter-Glo ATP luminescence, 48 h; Potency, µM (titrated, usually from 46.1 µM), without a hit: at the top dose activity, negative = less viability, hits mostly cytotoxic; 360,000 compounds, 1.6% hits; AID 686970;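 note: NT is the 2HG producing partner of a matched IDH1 knockdown line; potency is the fitted concentration of half-maximal effect; 0% = DMSO-treated cells and -100% = media-only wells without cells; nearly all actives have a fitted effect of over 55% in size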
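750 cells/well, RPMI + 5% FBS; 2 h settle, compound pin-transfer, 48 h at 37 degrees C. CellTiter-Glo 10 min RT, luminescence. Normalized to DMSO and media-only wells.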
ALOX12 inh – inhibitors of human 12S-lipoxygenase ALOX12; P18054; purified 12hLO, xylenol orange hydroperoxide absorbance; Potency, µM (titrated, usually from 108 µM), for the others: top-dose activity change, negative = inhibition, most hits filed as inhibitors; 580,000 compounds, 1.1% hits; AID 1671190; note: potency is the fitted concentration of half-maximal effect
Target sequence (P18054 whole entry, looked up): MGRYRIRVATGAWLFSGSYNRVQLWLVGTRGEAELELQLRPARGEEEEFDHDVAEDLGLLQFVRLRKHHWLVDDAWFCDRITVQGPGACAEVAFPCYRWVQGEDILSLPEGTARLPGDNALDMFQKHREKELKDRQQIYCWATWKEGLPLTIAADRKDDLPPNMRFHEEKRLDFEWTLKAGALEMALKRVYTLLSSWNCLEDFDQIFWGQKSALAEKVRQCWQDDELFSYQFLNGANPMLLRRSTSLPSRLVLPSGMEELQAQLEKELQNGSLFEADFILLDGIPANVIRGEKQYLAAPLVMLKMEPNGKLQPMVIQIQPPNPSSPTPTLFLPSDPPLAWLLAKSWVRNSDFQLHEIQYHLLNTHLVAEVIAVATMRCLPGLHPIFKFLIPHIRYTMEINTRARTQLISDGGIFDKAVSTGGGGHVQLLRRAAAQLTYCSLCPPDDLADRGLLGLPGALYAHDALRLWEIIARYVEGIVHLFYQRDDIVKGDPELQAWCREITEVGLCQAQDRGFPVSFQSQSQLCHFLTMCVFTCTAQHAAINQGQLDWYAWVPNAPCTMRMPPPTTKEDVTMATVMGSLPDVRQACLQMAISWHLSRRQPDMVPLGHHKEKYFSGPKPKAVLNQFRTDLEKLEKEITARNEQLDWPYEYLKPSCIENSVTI
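Purified human 12hLO at 150 nM in 25 mM Hepes, 0.01% Triton X-100, pH 7.0, preincubated 15 min at room temperature with compound. Reaction started with 40 uM arachidonic acid, 30 min at room temperature. Hydroperoxide measured by Fe-xylenol orange, 573/405 nm absorbance ratio.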
IL1B secr inh – inhibitors of inflammasome signaling (IL-1 beta secretion) | THP-1 LPS/ATP IL-1B secretion, AlphaLISA, 16 h; stronger effect = lower value | activity change, % at 57.5 µM | 360,000 compounds, 4.7% hits; in the data active = activity change below about -50%; inconclusive = mostly about -30% to -49%
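Secreted IL-1B measured by AlphaLISA bead assay after 16 h compound exposure of THP-1 cells; compounds (final up to 57.5 uM) added 1 h before LPS (250 ng/mL) and ATP (1.25 mM) stimulation; lower signal means less secretion.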
DT40 TDP1 no CPT – qHTS for Inhibitors of human tyrosyl-DNA phosphodiesterase 1 (TDP1): qHTS in cells in absence of CPT; DT40 Tdp1-/- hTDP1 cells, no CPT, ATP luminescence, 48 h; Potency, µM (doses to about 46.2 µM), for inactives: at the highest dose activity change, negative = growth inhibition, most hits filed as inhibitors; 420,000 compounds, 15% hits; note: potency is the fitted concentration of half-maximal effect; nearly all actives have a fitted effect of over 55% in size
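No-CPT arm: Tdp1-/-;hTDP1 DT40 cells (400/well) plus compounds, incubated ≥48 hr at 37 °C. Readout CellTiter-Glo luminescence.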
HT1080 IDH1KD tx – toxicity to HT-1080 IDH1 knockdown cells (counter line) | HT-1080 IDH1 knockdown viability, ATP luminescence, 48 h | Potency, µM (series often up to 46.1 µM), inactives show at the top dose activity, negative = toxicity, most hits filed as cytotoxic | 360,000 compounds, 2% hits | AID 686971;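 note: potency is the fitted concentration of half-maximal effect; 0% = DMSO wells and -100% = cell-free medium wells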
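Cytotoxicity counter-line: IDH1KD HT-1080, 48 h, CellTiter-Glo. Curves classed by r2, magnitude and activity.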
TDP1 cell CPT – growth inhibition of DT40 Tdp1-/-;hTDP1 cells with camptothecin (screen for TDP1 inhibitors); chicken DT40 Tdp1-/-;hTDP1 cells + 20 nM CPT, ATP luminescence, 48 h; Potency, µM (series often up to 46.2 µM), for inactives: at the highest dose activity change, negative = growth inhibition, usual class: inhibitors; 420,000 compounds, 12% hits; AID 686979; note: potency is the fitted concentration of half-maximal effect; nearly all actives have a fitted effect of over 55% in size
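Chicken DT40 Tdp1-/- cells complemented with human TDP1, 400 cells/well, exposed to compounds plus 20 nM camptothecin for at least 48 h at 37 C; viability read as ATP content by CellTiter-Glo luminescence.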
Active calls of the source: *; ? = inconclusive; / = no result shown; [ ] = dose if it differs, or a comment. Unless noted, calls come from the whole dose curve; as a rule, active = well fitted curve in the direction sought with a large enough effect; inconclusive = small, poorly fitted or top-dose-only effect, or another doubt; inactive = no such curve, though single readings can be large; an effect the other way counts as inactive or inconclusive. Unless noted, % is set by controls: 0 for no effect and ±100 for the full control effect.

SMILES	HT1080NT lethal	ALOX12 inh	IL1B secr inh	DT40 TDP1 no CPT	HT1080 IDH1KD tx	TDP1 cell CPT
CCS(=O)(=O)Nc1ccc(C2=NN(C(=O)c3ccco3)C(c3ccc(OC)cc3)C2)cc1 (stereo not given)	/	-17%	/	/	/	/
Cc1cc(C)nc(N/N=C/c2ccccc2OCc2ccccc2)n1	-2%	-13%	-10	?	1%	?
CC(C)(C)c1ccc(C(=O)NNc2ncccc2-n2cccc2)cc1	-5%	142%	-5	13µM*	-1%	13µM*
C[n+]1c(/C=C/c2ccc(O)cc2)ccc2ccccc21	-7%	35µM*	?	18µM*	-5%	?
COc1cccc(Nc2nc(-c3sc(C)nc3C)cs2)c1	-17%	0%	3	?	-13%	-17%
Cc1ccc2c(Cl)cc(Cl)c(OCC(=O)NC(C)(C)C)c2n1	-20%	?	11	23µM*	-16%	?
COc1ccc(NC(=O)N2C[C@@H]3C[C@H](C2)c2ccc(NC(=O)c4ccccn4)c(=O)n2C3)cc1	/	79%	/	/	/	/
Cc1cc(N=Cc2c(O)n(-c3ccc4c(c3)OCO4)c(=O)c3ccccc23)ccn1	?	8%	?	18µM*	?	18µM*
O=C(Nc1ccccc1)Nc1nnc(-c2ccc(Cl)c(Cl)c2)s1	/	0%	/	/	/	/
O=C(CCSc1nc2ccccc2s1)N/N=C/c1c(O)ccc2ccccc12	?	-18%	192	3.7µM*	?	6.5µM*
S=C(N/N=C1/CC2CC=CC12)NC1CCCCC1 (stereo not given)	/	35µM*	/	/	/	/
CC1=Nc2cc(C(=O)NCC3CCCO3)ccc2Sc2ccc(C)cc21 (stereo not given)	8%	0%	6	0.92µM*	?	0.58µM*
C[C@]12C=CC(=O)C=C1CC[C@@H]1[C@@H]2[C@@H](O)C[C@@]2(C)[C@@H]1CC[C@]2(O)C(=O)CO	/	1%[57.4 µM]	/	/	/	/
Cc1nc(-c2cn(C3CCCN(C(=O)c4ccc(F)cc4)C3)nn2)no1 (stereo not given)	/	18%	/	/	/	/
O=C(/C=C/c1ccc2c(c1)OCCCO2)c1ccc2ccccc2c1O	-29%	-8%	12	12µM*	?	?
CCOC(=O)c1c(NC(=O)c2ccccc2Cl)sc2c1CCCC2	/	-22%	/	?	/	?
CCN1/C(=C/c2ccc3cc(C)ccc3[n+]2CC)Sc2ccc3sccc3c21	?	/	33	0.58µM*	0.92µM*	0.92µM*
CN(C)c1ccc(/C=C2\CCC/C(=C\c3ccccc3)C2=O)cc1	12%	-21%	-65*	?	12%	?
CCCCOCCCNC(=O)C[C@@H]1C[C@@]2(C(=O)OC)CC(C)(C)CC=C2N(Cc2ccco2)C1=O	-1%	10%	-2	23µM*	-3%	21µM*
COc1ccccc1CN(C)C(=O)c1ccccc1SCC(=O)N1CCCC1	10%	24%	-27	-6%	6%	?
CC1Cc2ccccc2N1CC(=O)Nc1cc(S(=O)(=O)N2CCOCC2)ccc1Cl (stereo not given)	-20%	-6%	-5	23µM*	0%	?
CC1=C(C(=O)N2CCOCC2)CC(CC(=O)NC2CC2)C(=O)N1Cc1ccc(C(C)(C)C)cc1 (stereo not given)	-6%	21%	11	-28%	2%	-26%
CCCN1CCN(CCCNC(=O)c2cc3c(=O)[nH]c4ccc(C)cc4c3s2)CC1	21µM*	5%	/	16µM*	26µM*	?
O=C(CCOc1ccccc1)Nc1ccc(Cl)c(S(=O)(=O)N2CCOCC2)c1	5%	2%	-72*	?	-9%	?
Cn1c(/C=C/c2cccc([N+](=O)[O-])c2)c([N+](=O)[O-])c(=O)n(C)c1=O	-21%	23%	-107*	15µM*	?	?
